# Screening data: PubChem BioAssay, National Center for Advancing Translational Sciences (NCATS)
# Rows were chosen to be rich in hits. Some 2.4% of all compounds tested hit in one or more screens of this group.
# D2 PAM-1 = Beta-Arrestin HTS for Positive Allosteric Modulators of the Human D2 Dopamine Receptor: Potentiators. D(2) dopamine receptor (Homo sapiens), P14416. DiscoveRx D2 beta-arrestin cells, luminescence, 90 min; 100% = 57 uM dopamine signal. potentiation, % (test concentration not listed). 360,000 tested, 0.23% active. AID 624464, 2012; in the data active = potentiation above about 50%
# Target sequence (P14416 whole entry, looked up): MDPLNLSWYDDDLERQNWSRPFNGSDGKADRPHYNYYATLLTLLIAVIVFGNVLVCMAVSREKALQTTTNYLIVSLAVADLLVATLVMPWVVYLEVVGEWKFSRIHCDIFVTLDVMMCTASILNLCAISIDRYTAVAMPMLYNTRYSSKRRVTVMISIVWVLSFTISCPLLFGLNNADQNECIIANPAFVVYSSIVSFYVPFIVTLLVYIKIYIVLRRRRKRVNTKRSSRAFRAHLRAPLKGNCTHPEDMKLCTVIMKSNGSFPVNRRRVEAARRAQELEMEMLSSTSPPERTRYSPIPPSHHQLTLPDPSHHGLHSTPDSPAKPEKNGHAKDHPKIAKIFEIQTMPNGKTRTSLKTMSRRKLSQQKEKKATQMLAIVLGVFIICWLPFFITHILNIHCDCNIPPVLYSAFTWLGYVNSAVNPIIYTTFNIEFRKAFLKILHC
#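 PathHunter D2 cells, attached overnight at 37 deg C, received compound in DMSO plus dopamine at EC20 (50 nM final) for 90 min at 37 deg C. Beta-arrestin recruitment was read as luminescence after 1 h with detection reagent at ambient temperature.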
# D2 antag = HTS Assay for Allosteric Antagonists of the Human D2 Dopamine Receptor: Primary Screen for Antagonists; D(2) dopamine receptor (Homo sapiens), P14416; 340,000 tested, 2% active; HEK293 TREx D2 cells, calcium flux, dopamine EC80; AID 485344, 2010; inhibition, % at 10 µM; in the data active = inhibition above about 30%; inactive = below that, where a call was filed
#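 Overnight-induced (tetracycline, 30 C) HEK293 T-REx cells carrying force-coupled D2 receive a no-wash calcium dye, then compound, then EC80 dopamine at 180 s; signals are read kinetically throughout.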
# D2 PAM-2 = HTS Assay for Positive Allosteric Modulators of the Human D2 Dopamine Receptor: Primary Screen for Potentiators; D(2) dopamine receptor (Homo sapiens), P14416; HEK293 T-REx D2, calcium flux, EC20 dopamine potentiation; potentiation, % at 10 µM; 340,000 tested, 0.34% active;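 active = potentiation over 3 SD above the plate norm, cut at about 30% in these data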
#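 Potentiation of an EC20 dopamine calcium response measured kinetically over 180 s, after a preceding 180 s compound-only read flagging agonists. Cells: inducible Hek293 Trex D2 line, 4000/well, cultured overnight at 30 C before dye loading.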
# D2 ag-1 = Beta-Arrestin HTS for Positive Allosteric Modulators of the Human D2 Dopamine Receptor: Agonists. D(2) dopamine receptor (Homo sapiens), P14416. DiscoveRx PathHunter D2 beta-arrestin, luminescence, 90 min; 100% = 57 uM dopamine signal. activation, % (concentration not given with the values). 360,000 tested, 0.084% active; in the data active = activation above about 40%
#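 DiscoveRx PathHunter D2 beta-arrestin cells (2,100/well) attached overnight, then compound-stimulated 90 min at 37 C in HBSS/10 mM HEPES/0.1% Tween-20 buffer; beta-galactosidase complementation read by luminescence after 1 h at ambient temperature. Dopamine 57 uM final (EC100) as control.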
# D2 ag-2 = HTS Assay for Allosteric Agonists of the Human D2 Dopamine Receptor: Primary Screen for Agonists | HEK293 T-REx D2 cells, calcium flux agonist mode | activation, % at 2 µM | 340,000 tested, 0.53% active;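 active = activation over 3 SD above normal in the single-dose calcium agonist read, cut at about 30% in these data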
#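 In this primary screen, compounds producing a positive calcium signal within 180 s of addition to tetracycline-induced, force-coupled HEK293 Trex D2 cells are flagged; cells are dye-loaded with a no-wash calcium kit beforehand.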
# Numbers stand for hits; n = inactive; u = inconclusive; x = no result shown.
SMILES,D2 PAM-1,D2 antag,D2 PAM-2,D2 ag-1,D2 ag-2
c1csc(-c2nnc(NC3CCCCC3)c3ccccc23)c1,n,43,n,n,n
COc1ccc(Cl)cc1C(=O)NCCCn1ccnc1,n,n,n,n,n
COc1ccccc1NC(=O)CSc1nnc(-c2ccco2)n1N,n,34,n,n,n
COc1ccc(NC(=S)NNS(=O)(=O)c2ccc3ccccc3c2)c(OC)c1,n,43,n,n,n
COc1ccc(OC)c(NS(=O)(=O)c2ccc(Br)s2)c1,x,n,n,x,n
CCCCn1c(=O)c2c(nc3n2CCCN3Cc2ccccc2)n(C)c1=O,n,34,n,n,n
O=[N+]([O-])c1ccc(/C=N/n2cnc3ccccc32)s1,64,n,n,u,n
CCn1c(SCC(=O)N2c3ccccc3Sc3ccccc32)nnc1-c1ccco1,n,n,39.8,n,n
Cc1cccc(NC(=O)CSc2nccn2Cc2ccc(F)cc2)c1C,x,x,n,x,n
Clc1ccc(-c2csc(N/N=C/c3ccc4c(c3)OCO4)n2)cc1,n,35,n,n,n
COc1ccccc1-n1c(SCC(=O)NC2CCS(=O)(=O)C2)nc2cc([N+](=O)[O-])ccc21 (stereo unspecified),n,n,n,n,n
OC[C@@H]1CN(Cc2ccc3c(c2)OCO3)C[C@H](n2cnc3c(N4CCCC4)ncnc32)O1,n,x,x,n,x
CCOc1ccccc1C(=O)NC1CCN(Cc2ccccc2)CC1,n,89,n,n,n
CCSc1nnc2ccc(-c3ccco3)nn12,n,n,37,n,n
CC(c1ccco1)N(C(=O)c1ccc(Cl)s1)c1ccccn1 (stereo unspecified),n,n,n,n,34
CN(C)CC/C=C1\c2ccccc2Sc2cc(F)c(Cl)cc21,n,x,x,n,x
COc1ccc([C@@H]2CC=C(C(=O)O)[C@H](c3ccc(Cl)cc3)N2S(=O)(=O)c2ccccc2C)cc1,n,n,n,n,n
O=C(O)COc1ccc2c3c(c(=O)oc2c1)CCC3,n,39,n,n,n
CCCNC(=O)C(Cc1cccc(Cl)c1)NC(=O)c1ccc(C#N)cc1 (stereo unspecified),n,n,n,n,n
CCc1ccc(NC(=O)C(=O)NCCN2CCN(C(=O)c3ccc(OC)cc3)CC2)cc1,n,x,x,n,x
CCCOc1c(Br)cc(C(=O)OCc2cc(=O)n3ccsc3n2)cc1OC,n,x,x,n,x
CN(Cc1nc(-c2cccc(Cl)c2)no1)C1CCOCC1,n,47,n,n,n
CC(=O)c1ccc(NC(=O)c2ccc3nc(-c4ccco4)c(-c4ccco4)nc3c2)cc1,76,x,x,n,x
CC(=O)Nc1ccc(C(=O)N2CCCC(c3cc(C(=O)Nc4ccccc4)no3)C2)cc1 (stereo unspecified),n,x,x,n,x
Cc1ccc(NC(=O)CSc2nc3c(c(=O)[nH]2)CN(Cc2ccccc2)CC3)cc1Cl,x,x,n,x,n
SMILES,D2 PAM-1,D2 antag,D2 PAM-2,D2 ag-1,D2 ag-2
O=C(NC1CCCC1)c1cc(Nc2cccc(C(F)(F)F)c2)nc2ccccc12,x,x,n,x,n
O=C(C1CC1)N1CCN=C1SCc1ccccc1Cl,n,35,n,n,n
O=C(N/N=C/c1ccc(Br)s1)c1c[nH]c2ccccc12,n,34,n,n,n
Cc1ccc(S(=O)(=O)N2CCN(Cc3noc(CCC(=O)N4CCCCC4)n3)CC2)c(C)c1,x,x,n,x,x
Cc1nc2oc3ccccc3c(=O)c2c(=O)n1Cc1ccccc1,n,31,n,n,n
Cc1cc(N2CCN(Cc3nc(-c4ccc(F)cc4)oc3C)CC2)cc(C)n1,n,n,n,n,n
O=c1oc2ccc(Cl)cc2cc1-c1cn2c(n1)sc1ccccc12,x,x,n,x,n
COc1ccc(CCN2C(=O)c3oc4cc(C)cc(C)c4c(=O)c3C2c2ccc(F)cc2)cc1OC (stereo unspecified),x,x,n,x,n
CCOC(=O)c1c(S(=O)(=O)NCC(=O)N2CCN(c3cccc(Cl)c3)CC2)c(C)n(C)c1C,x,x,n,x,n
O=C(CN(C1CCCCC1)S(=O)(=O)c1ccccc1)NCc1ccco1,n,n,46.5,n,n
Clc1ccc(CN2C3=NCCCN3c3ccccc32)cc1Cl,n,76,n,n,n
CC1CCN(CCCCOc2ccccc2-c2ccccc2)CC1,n,84,n,n,n
CCOC(=O)N1CCN(Cc2nc3cc([N+](=O)[O-])ccc3n2CC)CC1,n,37,n,n,n
CC(Sc1ncccn1)C(=O)Nc1ccc2c(c1)OCCO2 (stereo unspecified),n,x,x,n,x
CN(CC(=O)Nc1ccccc1Cl)C(=O)COC(=O)c1ccc([N+](=O)[O-])cc1Cl,52.9,n,n,u,n
CCC1CN(C(=O)Nc2ccc(C(=O)O)cc2)c2cc(Cl)ccc2O1 (stereo unspecified),x,x,n,x,n
Cc1ccc(NC(=S)N2CCC(c3ccccc3)C2)c(Cl)c1 (stereo unspecified),n,30,n,n,n
N#Cc1cccc(C(c2nnnn2C2CCCC2)N2CCC(Cc3ccccc3)CC2)c1 (stereo unspecified),n,n,40,n,n
CC(C)N(Cc1ccccc1)S(=O)(=O)c1ccc(N2CCCCS2(=O)=O)cc1,x,x,n,x,n
OC(COc1ccc(Cl)cc1)CN1CCN(c2cccc(Cl)c2)CC1 (stereo unspecified),n,73,n,n,n
Cc1ccc(CNC(=O)C(C)OC(=O)c2ccco2)cc1 (stereo unspecified),n,n,n,n,n
Cn1cc(/C=N/NC(=O)c2cc3cc(Br)ccc3o2)c2ccccc21,n,66,n,n,n
COc1cc(Cl)ccc1OCc1cc(C(=O)NCc2cc(C(C)C)no2)no1,n,n,n,n,n
O=C1C2CCCN2C(c2ccccc2)N1c1nccs1 (stereo unspecified),n,67,n,n,n
CNC(=S)N/N=C/c1ccccc1OCC(=O)O,n,31,n,n,n
CCCCCC(=O)Nc1ccc2oc(-c3cncc(Br)c3)nc2c1,n,n,n,n,n
Cc1cc(=O)c2c(o1)C(=O)c1occc1C2=O,52.2,x,x,u,x
CCOc1cc(CNc2ccc(N3CCN(C(C)=O)CC3)cc2)cc(Br)c1OC,74,n,n,n,n
CCOC(=O)c1c(C)[nH]c(C(=O)C(C)Sc2ccc(Cl)cc2)c1C (stereo unspecified),n,n,32,n,n
